Values without a mark were called inactive. Activity calls are given as the source filed them. Calls follow the shape of the dose curve; as a rule, active = well fitted curve in the direction sought with a large enough effect in the repeat runs; inconclusive = weak or mixed curves; inactive = flat fitted curve, though single readings scatter.
test: qHTS assay to test for compound auto fluorescence at 535 nm (green) in HEK293 cell free culture (AID 720682); conditions: cell-free medium, green autofluorescence 485/535 nm, stronger effect = higher value; series mostly up to 91.3 µM; activity change: at the top concentration
Excerpt: U.S. Tox21 Program National Center for Advancing Translational Sciences [NCATS] NIH Chemical Genomics Center [NCGC] U.S. Environmental Protection Agency [EPA] National Institutes of Environmental Health Sciences [NIEHS] National Toxicology Program [NTP] U.S. Food and Drug Administration [FDA] Tox21 Assay Overview: Compound auto fluorescence often interferes with screening of the compound library against various biological targets and signaling pathways. Some of these compounds may have fluorophoric properties. Such properties may interfere with the assay outputs resulting in false positives and/or negatives. To decrease such complications and ensure the compound activities are relevant in terms of biological response, the Tox21 10K compound library was screened for auto fluorescence. From the fluorophores used as reporter signals in our screening assays, the auto fluorescence equivalencies of compounds against three fluorophores have been evaluated: Triamterene, Fluorescein and Rose Bengal sodium for blue, green and red fluorescence, respectively. The fluorescence intensities were measured using Excitation/Emission wavelengths at 405/460nm, 485/535nm and 540/590nm for blue, green and red labels, respectively. This assay includes the green fluorescence data.
Tox21 Assay Protocol Summary: 5 uL of culture medium (DMEM containing 10% FBS) per well was dispensed into black wall/clear bottom 1536-well plates using a Multidrop Combi Dispenser (ThermoFisher Scientific, Waltham, MA). After 23 nL compound or DMSO vehicle was transferred into assay plate by a pintool work station (Kalypsys, San Diego, CA), fluorescence intensities in the assay plates were measured by an Envision (PerkinElmer, Shelton, CT) plate reader using three labels for measuring blue, green and red fluorescence at […] 460, 535 and 590nm respectively.
% is scaled to controls: 0 for no effect and ±100 for the full control effect.

Compared with O=C(Cl)c1cccc([N+](=O)[O-])c1, Cc1ccc([N+](=O)[O-])c(N)c1 is higher in “activity change” value: -0.0414% for the first, 0.0896% for the second.

First: CCCCCCCCc1ccc(S(=O)(=O)O)cc1
Second: CCCCCCCOC(=O)CCC
The “activity change” value of the first is lower: -0.0808% for the first, 0.0837% for the second.

Compared with FC(F)(F)C(Cl)(Cl)Cl, CC1(C)C(=O)N(Cl)C(=O)N1Br is higher in “activity change” value: -0.0312% for the first, 0.0055% for the second.

Compared with OCc1c2ccccc2cc2ccccc12, OCCN(CCO)c1ccccc1 is higher in “activity change” value: -0.027% for the first, -0.0219% for the second.

Compared with O=C1CCN(c2ccccc2)N1, Nc1cccc(S(=O)(=O)O)c1 is higher in “activity change” value: 0.0416% for the first, 0.073% for the second.

Going from C[C@]12C(=O)OC(=O)[C@H]1[C@H]1C=C[C@@H]2C1 to CCOC(=O)C1CC(=O)C(=C(O)C2CC2)C(=O)C1 (stereo not given), the “activity change” value rises from -0.0116% to 0.0343%.

Compared with CCNCCO, CCN(CC)C(=O)N(CC)CC is higher in “activity change” value: -0.0139% for the first, 0.0294% for the second.

Compared with COC(=O)c1ccc(OC)cc1, COc1nc(C)nc(NC(=O)NS(=O)(=O)c2ccccc2OCCCl)n1 is lower in “activity change” value: 0.0066% for the first, -0.0051% for the second.

First: CC(C)=CCC[C@](C)(O)[C@@H]1CC=C(C)CC1
Second: Cc1cc2nc(N)sc2cc1C
The “activity change” value of the first is lower: -0.0077% for the first, 0% for the second.

With C=CC(C)(O)CC/C=C(\C)CCC=C(C)C (stereo not given) the outcome was “inactive”.
For COc1ccccc1N1CCN(CCCNc2cc(=O)n(C)c(=O)n2C)CC1, the outcome was “inactive”.
In the case of CN(C)Cc1ccccc1, the outcome is reported as “inactive”.

Compared with O=[N+]([O-])c1nccn1CO[C@@H](CO)[C@H](O)CO, Cc1ncc(CO)c(CN)c1O is lower in “activity change” value: 0.0255% [at 46 µM] for the first, -0.0156% [at 46 µM] for the second.

Compared with Cc1ccsc1C(=CCCN1CCC[C@@H](C(=O)O)C1)c1sccc1C, C[C@@H]1CN(c2c(F)c(F)c3c(=O)c(C(=O)O)cn(C4CC4)c3c2F)C[C@H](C)N1 is lower in “activity change” value: -0.0126% [at 46 µM] for the first, -0.0142% [at 46 µM] for the second.

First: Cc1cc(NS(=O)(=O)c2ccc(N)cc2)nc(C)n1
Second: CCOc1ccc(NS(=O)(=O)c2ccc(N)cc2)nn1
The “activity change” value of the first is higher: -0.0112% [at 46 µM] for the first, -0.0947% [at 46 µM] for the second.

First: CN(C)CC[C@@H](c1ccc(Cl)cc1)c1ccccn1
Second: COc1ccc2nc(NC(=O)Nc3ccccc3)sc2c1
The “activity change” value of the first is higher: -0.0554% [at 46 µM] for the first, -0.0643% [at 46 µM] for the second.

With C[C@@H](N)C(=O)O the “activity change” value was -0.174% [at 46 µM].

Going from CCOC(=O)CS to COC(=O)C(C)O (stereo not given), the “activity change” value falls from 0.0606% [at 95.7 µM] to 0.018% [at 95.7 µM].

First: C=C(C)C(=O)OCCOP(=O)(O)O
Second: Cc1ccc([N+](=O)[O-])cc1Cl
The “activity change” value of the first is higher: 0.0215% [at 95.7 µM] for the first, -0.0692% [at 95.7 µM] for the second.

Going from C1CCOC1 to C=CC1CO1 (stereo not given), the “activity change” value falls from 0.18% [at 95.7 µM] to -0.0798% [at 95.7 µM].

With NC(Cc1ccc(F)cc1)C(=O)O (stereo not given) the activity change was 0.0132% [at 3.72 µM].

Compared with CN(C)C(=O)NC1(c2ccccc2)CCN(CCC[C@]2(c3ccc(Cl)c(Cl)c3)CCCN(C(=O)c3ccccc3)C2)CC1, CC(CNC1CCCCC1)OC(=O)c1ccccc1 (stereo not given) is lower in activity change: 0.0134% [at 18.6 µM] for the first, 0.0004% [at 18.6 µM] for the second.

For CCN[C@H]1CN(CCCOC)S(=O)(=O)c2sc(S(N)(=O)=O)cc21, the activity change was -0.0447% [at 18.6 µM].

From PubChem BioAssay (Tox21)
